# From the supplement of paper PMC6555819
# Legend:
# Experiment in all cases: PBM binding z-score (relative to random genomic background probes); higher = stronger binding; sequences stand for … in GC…GCGATTGACAGCGTAGAATGAAGG
# [1] = test system: RARb homodimer (NR concentration 270 nM)
# In short: (§1)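 Antibodies against each partner of ligand-free nuclear receptor dimers (one per run) detected binding on custom Agilent 4×180K protein-binding microarrays after 1 h incubation. The double-stranded probes had 34-nt variable regions carrying direct-repeat seeds, single-nucleotide variants, half-site ablations and random human genomic background sequences. Binding z-scores, from regression-normalized fluorescence, use the random background probes as reference.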
# [2] = test system: RARg:RXRa (NR concentration 270 nM, RXRa partner concentration 90 nM)
# In short: as §1
# [3] = test system: RARg homodimer (NR concentration 270 nM)
# In short: as §1
# [4] = test system: RXRa DBDmut IVT, anti-RXR (DBD mutation: RXRa K156A/R161A, NR concentration 90 nM)
# In short: as §1
# [5] = test system: RXRa homodimer (NR concentration 180 nM)
# In short: as §1
# [6] = test system: THRa:RXRa (NR concentration 90 nM, RXRa partner concentration 90 nM)
# In short: as §1
# [7] = test system: THRa homodimer (NR concentration 90 nM)
# In short: as §1
# [8] = test system: VDR homodimer (NR concentration 270 nM)
# In short: as §1
Sequence,PBM binding z-score [1],PBM binding z-score [2],PBM binding z-score [3],PBM binding z-score [4],PBM binding z-score [5],PBM binding z-score [6],PBM binding z-score [7],PBM binding z-score [8]
TCGAGTTGGTCAAAGGTCACACACTCGAAATGCG,4.92,6.93,5.89,2.1,8.01,3.94,1.19,2.78
TCTGGGAGGACACGAAGGTCAGAGCTTTCCAGAG,3.49,3.51,4.11,0.416,2.01,2.9,1.18,1.35
ACTATTAGTGGAGACGAGGGCAACCGATAGGTTG,0.803,0.333,0.653,0.323,0.276,1.45,-0.218,0.427
TATACAGGGTCAAAGGCCAGAGTCCGAATGTCGA,3.69,5.63,4.75,2.69,6.54,3.62,0.963,2.67
AGAATGAGGTTAAGATCAGGGTAACAGAATACAT,1.41,2.69,1.65,1.08,2.85,3.16,1.45,0.804
GCTGCTAGGTCAACTGATGATCAGCTAAAGCTCG,3.3,4.46,5.15,1.46,2.75,2.85,0.808,-0.0271
TAGCCTAGGTCTTTGGGCCAGTATAGTACGCATC,-0.337,-0.253,-0.164,-0.783,-0.392,-0.218,-0.674,-0.826
CAGACTAGGTCAAGGTCAAAGTCGGTTTGTGCCA,5.11,6.12,6.67,2.61,6.04,4.32,3.45,4.18
TCGAGTAGGTTAGTCGGGGGATTCAGCCAACATA,0.341,0.199,0.0266,0.48,0.178,1.25,0.267,0.183
CATACATGGTCAGCTAGGCCAGAGTAGGGACGGC,0.263,0.156,0.731,-0.604,0.103,-0.289,-0.393,-1.02
ATCTCTACGTAACCAAGTTCAGTGAATGCCGAAC,1.18,0.251,0.741,0.846,0.369,0.592,0.325,2.27
ACAGACAGGTGATGCAGGTAACTCAGGCTATCAT,0.184,0.124,0.379,-0.176,0.354,0.549,-0.0382,-0.22
CCGACTGGGTCAGAAAGGTTACCATACCATCCGG,3.1,3.34,3.44,-0.333,3.12,2.09,0.207,1.14
CCCGAAAGGTCGTGCTCAGGTGAGTATACCAAAC,2.89,5.06,4.02,2.2,4.95,4.1,1.71,1.48
GATACCGGGTCAGCTAGAGGCCAGAGTATGGAAA,2.63,5.9,3.71,-0.115,2.83,2.64,0.0916,-0.166
GCTCGGAGCACAAGGTCAGAGCTTTGTCCGTAGA,2.85,2.63,2.19,0.228,2.25,2.75,0.948,0.184
TGTATTAGTTGATTAGGGCAACCGAAACAGCGGA,0.715,0.692,0.807,-0.317,-0.0234,0.551,0.64,0.784
TCATATAGGTAAGGGTGAAAGTCGAACGATATGA,0.703,0.914,0.595,0.475,1.36,0.89,-0.108,-0.201
TCTCGGAGGACACGAAAGATCAGAGCTCGACATC,0.303,0.634,1.18,0.716,0.321,1.2,0.159,-0.53

Sequence,PBM binding z-score [1],PBM binding z-score [2],PBM binding z-score [3],PBM binding z-score [4],PBM binding z-score [5],PBM binding z-score [6],PBM binding z-score [7],PBM binding z-score [8]
TGCATGAGGTTATAAGATCAGGGAACGTTGCAAA,0.168,1.64,1.08,1.32,1.84,1.93,0.273,0.679
TCTAGTAGTTGATTAGGGCAACCGAAACAGCGGA,0.439,0.0761,-0.0123,0.339,0.492,0.48,-0.325,-0.315
TTACCAAGGTGAAAGGCCGTTGATGCACGCCTTG,1.1,0.963,0.384,-0.3,1.3,1.45,0.31,-0.0991
CCTAGTAGGCCAATCTGGGTCACTCAAGGCTTGA,2.52,1.43,1.67,-0.0412,0.813,3.89,0.525,-0.107
GCATATAGGTAAAACAAGGTGAAAGTCCGATTGT,0.61,0.353,0.33,0.273,0.55,4.2,0.967,0.035
ACTAGTAGGCCAAGTTTGGGTCACTCAAACAAAG,2.48,2.53,2.16,0.0627,1.15,2.6,1.31,0.613
ATACAAAGGTGATCGTGAGGTCGTTGATACTAAC,2.28,3.87,1.85,0.883,2.73,3.66,2.12,2.97
AGTTAAAGTTCATCTAGGTAACGTAAGATATGCT,3.84,5.06,5.65,4.63,4.14,3.21,0.583,5.32
AGTCAAAGTTCAATAGGTAACGTAAGATTCAGCT,3.98,5.19,5.37,4.02,3.85,1.72,0.00177,3.4
CGTCCAAGGTCAGCAGGCCAGTGAAAGCGACGTG,4.1,5.07,5.77,2.47,3.86,3.74,1.89,1.25
TCGAGTAGGTTAGTCGGGGCATTCATCCAACATA,0.534,-0.0149,0.214,0.518,0.053,1.19,0.047,0.435
TCGAGTAGGTTAGGGGCATTTAGAATGGCGTCGA,0.875,0.265,0.0778,0.475,0.534,0.793,0.327,0.777
TCTTGTAGCTCAATAGAGGTTAAGAAAGTGCGCT,0.952,0.354,0.113,0.261,0.994,1.27,-0.704,-0.137
ATACCAAGGTGATCGTGACGTCGTTGATACTAAC,0.537,0.459,0.417,0.283,0.575,1.05,0.655,-0.00274
GATACAGGGTCTGCTAGAGGCCAGAGTATGGAAA,0.393,0.857,0.279,-0.877,-0.0451,-0.093,-0.687,-0.39
AGGATGAGGTTACCAAAGATCAGGGAAACGCTTG,1.18,1.94,1.65,0.402,2.51,2.67,1.29,0.534
TCTTGTAGAACAGCAGGTTAAGAAAGCTGGCCAA,-0.365,-0.24,-0.558,0.506,0.0431,-0.111,-1.15,-0.882
AGTATGAGGTTAAGATCAGGGAAACAGAATACAT,1.09,2.13,1.66,0.674,2.42,2.63,0.96,0.755
GTACCAATGTGAATAGGTCGTTGATGAGTAGGCG,0.0633,0.177,0.344,-0.108,0.356,-0.0211,-0.677,0.254

Sequence,PBM binding z-score [1],PBM binding z-score [2],PBM binding z-score [3],PBM binding z-score [4],PBM binding z-score [5],PBM binding z-score [6],PBM binding z-score [7],PBM binding z-score [8]
AGTCAAAGTTCATGTAGGTAACGTAAGATATGCT,3.73,5.31,5.84,4.74,4.45,2.65,-0.0581,4.64
GGAACGAGGGCTAGTTGATAGCAGAGTTTGATGG,-0.317,-0.308,-0.0732,0.278,-0.467,-0.749,-1.03,-0.367
ATCGAAAGGTCGAATGTGAGTATACCCACCCGAA,2.63,3.91,3.72,1.77,4.23,2.01,-0.0283,1
CGTCCAAGGTCAGAGAGGTAAGTGAATGCCGAGT,3.27,4.7,5.39,2.67,3.85,3.5,1.8,1.71
CCTTATGGGTCACGAGGTTATAGCACGACGAGCG,3.34,5.59,4.86,1.46,6.1,3.3,0.63,1.1
CAATCTAGGTCAAGAGGTCAAAGTCCGCTTCCCG,5.66,8.19,7.48,2.79,8.19,4.5,2.95,5.19
TCTAGTTGGTCACGAAGGTCACACACGACGGGTA,4.07,4.7,5.06,1.09,4.24,3.02,1.5,2.09
CGTCCAAGGTCAGAGAGCTCAGTGAATGCCGAGT,3.53,4.54,5.24,2.67,3.25,3.14,1.42,1.5
TCTGCTAGGTCAGTTGGTCAGCGAACGAGCTGCC,2.57,2.96,3.87,0.527,0.834,1.21,-0.151,-0.461
TCTAGCACGCCAGAGGGTCACTCAAGAGGTACGG,2.3,2.29,1.68,0.0776,2.41,1.48,-0.414,0.501
ATCTCTAGGTAAGACTCAGTCCAGTGAAGAACGC,0.112,0.208,0.132,0.459,0.144,0.31,0.282,0.336
CCTACTGGGCCACGAAAGGTCATTGAGTCAGTGA,4.62,4.82,4.58,0.536,5.23,3.79,0.857,1.69
CCGACTGGGGCAAAAAGGTTACCATACCATCCGG,2.34,1.8,1.6,-0.333,1.7,1.21,0.0277,0.374
CCTGCTAGGTCACTGGTCAGCTAAAGCAGCTCGC,3.08,3.82,4.65,1.68,2.59,2.7,0.97,0.123
AGTCAAAGTTCACTAGGTAACGTATGATTCAGCT,3.72,4.86,5.88,4.22,3.76,2,0.141,3.34
GCGTGTAGATCAAGGTTAAGAAAGACTAAGCTAA,0.225,0.354,0.289,-0.253,0.772,1.54,-0.256,-0.286
ACTAGCAGGCCAAGGTTGGGTCACTCAAACAAAG,2.3,1.64,1.36,-0.829,0.638,2.04,0.571,0.0121
CAGCCTAGGTCAAGGCCAGTATAGGAGGAACGTT,3.01,4.16,4.9,0.701,2.75,2.75,0.86,0.353
TCTTGTAGATCAAAGGTTAAGTAAGCCGAAGCCT,1.76,2.18,1.14,0.911,3.27,1.92,-0.293,-0.446
